# Experimental data from PubChem BioAssay AID1981 (Southern Research Specialized Biocontainment Screening …, 2009).
# Hit rate of the full screen: of about 2,200 compounds, about 480 (22%) were called active. No rule for the calls is given here. Not all results are given here. Measured potencies and affinities stand elsewhere.
# Test: S. Typhimurium GFP fluorescence dose response in modified counterscreen for PhoP regulon inhibitor project (AID 1981)
# Conditions: 4 h; series mostly up to 150 µM
row,SMILES,outcome
1,Cc1nc(NCc2ccc3c(c2)OCO3)c2oc3ccccc3c2n1,inactive
2,COc1ccc(/C=C/C(=O)NCCc2nc3ccccc3[nH]2)cc1,inactive
3,CCCCn1c(/N=C/c2c[nH]c3ccccc23)nc2ccccc21,inactive
4,O=C1CCc2cc(S(=O)(=O)N3CCN(c4cccc(Cl)c4)CC3)ccc2N1,inactive
5,C=CCN(C(=O)c1cccc(S(=O)(=O)N2CCN(C)CC2)c1)c1nc(-c2ccccc2)cs1,inactive
6,O=C(CCC(=O)c1cccs1)OCC(=O)N1CCN(S(=O)(=O)c2ccccc2)CC1,inactive
7,O=C1c2ccccc2C(=O)N1CCCc1nc2ccccc2c(=O)n1Cc1ccco1,inactive
8,O=C(NCCc1cn2ccccc2n1)c1ccccc1F,inactive
9,O=C(c1ccco1)[C@@H]1[C@@H]2C(=O)N(c3ccc(F)cc3)C(=O)[C@@H]2[C@H]2C=Cc3ccccc3N21,inactive
10,Clc1ccc(-c2csc3ncnc(N4CCc5ccccc5C4)c23)cc1,inactive
11,CCCCN(C(=O)NC(=O)Nc1nc2ccc(OC)cc2s1)S(C)(=O)=O,inactive
12,c1csc(C2Nc3ccccc3-c3nc4ccccc4n32)c1 (stereo not given),inactive
13,c1ccc(CSc2snnc2-c2ccccc2)cc1,inactive
14,O=C(Cc1c[nH]c2ccccc12)N/N=C/c1ccc(F)cc1,inactive
15,O=c1[nH]c(NNC(=S)NCc2ccccc2)nc2c1C1(CCCCC1)Cc1ccccc1-2,inactive
16,CN(C(=O)c1cccc(C#N)c1)c1nnc(-c2cnccn2)s1,inactive
17,COc1ccc(-c2ccccc2)cc1NCc1ccccc1C,inactive
18,CC(=O)Nc1cccc(-c2csc(Nc3cccc(C)n3)n2)c1,inactive
19,CCOC(=O)C1=C(C)NC(=O)NC1c1ccsc1 (stereo not given),inactive
20,CCOC(=O)C(NC(=O)c1cccc(Cl)c1)(OCc1ccccc1)C(F)(F)F (stereo not given),inactive
21,Cc1ccc(C(=O)N2CC3(C(C)C)CN(C(=O)c4ccc(C)cc4)CC(C(C)C)(C2)C3=O)cc1,inactive
22,CCN(CC)S(=O)(=O)c1cccc(C(=O)NC(Cc2c[nH]c3ccccc23)c2nnc3n2CCC3)c1 (stereo not given),inactive
23,CCn1c2ccccc2c2cc(/C=N/NC(=O)c3ccccc3)ccc21,inactive
24,O=C(N/N=C/c1ccco1)c1cccc(S(=O)(=O)Nc2ccccc2Cl)c1,inactive

row,SMILES,outcome
1,Cc1ccc(-n2c(C)cc(/C=N/NC(N)=S)c2C)cc1,inactive
2,O=C(/C=C\c1ccco1)Nc1nc(-c2ccccc2)cs1,inactive
3,COc1cccc(OC)c1C(=O)NC(=S)Nc1cc(-c2nc3ccccc3[nH]2)ccc1Cl,inactive
4,Cc1[nH]c2ccccc2c1/C=N/Nc1ccc(F)cc1F,inactive
5,N#Cc1nc(-c2cccs2)oc1NCCCN1CCOCC1,inactive
6,c1ccc(Nc2cc(Nc3ccccc3)[nH]n2)cc1,inactive
7,Oc1c(Br)cc(Br)cc1C=NCc1ccccc1,inactive
8,Cc1ccc(-n2sc3ccccc3c2=O)cc1S(=O)(=O)N1CCCCC1,inactive
9,Cc1ccc(C)c(-c2nc3ccc(N)cc3[nH]2)c1,inactive
10,c1ccc(CCNc2nc3ccccc3s2)cc1,inactive
11,CC(=O)Nc1ccc(C(=O)N2CCN(C(=O)c3ccco3)CC2)cc1,inactive
12,Cc1cccnc1N(C(=O)Nc1ccccc1)C1=NCC(C)(C)S1,inactive
13,CN1C(=O)/C(=C/c2cccn2-c2ccc3ccccc3c2)C(=O)NC1=S,inactive
14,CCOc1cc(/C=C2/NC(=O)N(CC(=O)Nc3cccc(C)c3)C2=O)ccc1OC,inactive
15,COc1ccc(C(C)C)cc1S(=O)(=O)Nc1ccc(Cl)cn1,inactive
16,Cc1ccc2[nH]c3c(=O)n(CCc4cnc[nH]4)cnc3c2c1,inactive
17,c1ccc(-n2cnc3cc(NCc4ccncc4)ccc32)cc1,inactive
18,Cc1[nH]c2ccccc2c1C1=CCNCC1,inactive
19,CCOC(=O)C1CCCN(C(=O)c2sc3nc(C)nc(N4CCOCC4)c3c2C)C1 (stereo not given),inactive
20,Cc1cc(C(=O)COC(=O)CNC(=O)c2ccco2)c(C)n1Cc1ccco1,inactive
21,CN(C)c1ccc(/C=N/c2cc(-c3ccccc3)nn2-c2ccccc2)cc1,inactive
22,Cc1ccc(N2C(=O)CC(n3ccnc3)C2=O)cc1C (stereo not given),inactive
23,Cc1cc(NC(=O)c2cnn3cccnc23)no1,inactive
24,COc1ccc(-c2cc(C(=O)Nc3cc(C)n(Cc4ccc(Cl)cc4)n3)no2)cc1OC,inactive

row,SMILES,outcome
1,O=C(NCCSCc1ccccc1)c1ccc(F)cc1,inactive
2,COC(=O)CN1C(c2ccc(OC)cc2)=Nc2ccc(Cl)cc2C1c1ccccc1 (stereo not given),inactive
3,Cc1ccc(-c2cc(C(=O)Nc3nccs3)c3ccccc3n2)o1,inactive
4,Nc1nc(N2CCN(C/C=C/c3ccccc3)CC2)nc2ccccc12,inactive
5,O=C(O)CCC(=O)NCC1OCCc2ccccc21 (stereo not given),inactive
6,Cc1cc(/C=N\NC(=O)c2cccs2)c(C)n1-c1ccc2ncccc2c1,inactive
7,COC(=O)c1cn(C(=O)c2cccs2)c2ccccc12,inactive
8,Cc1nc2ccccn2c1C(=O)N/N=C/c1ccccc1[N+](=O)[O-],inactive
9,COc1c(/C=N/Nc2nc(N3CCCCC3)nc(N3CCCCC3)n2)cccc1[N+](=O)[O-],inactive
10,CCOC(=O)C(NC(=O)CC)(Nc1ccc(C(O)(C(=O)OCC)C(F)(F)F)cc1C)C(F)(F)F (stereo not given),inactive
11,CN(C(=O)c1ccc2c(c1)OCO2)C1(C(=O)NC2CCCCC2)CCCCC1,inactive
12,O=C(CSc1nnc(Cc2ccccc2)o1)NCCc1ccccc1,inactive
13,Cc1ccc(CNc2oc(-c3cccs3)nc2C#N)cc1,inactive
14,COc1cccc2[nH]c3c(N4CCC(C)CC4)ncnc3c12,inactive
15,NCCCC[C@H]1CN=C(N)N1CCC12CC3CC(CC(C3)C1)C2,inactive
16,COCC(=O)N=Nc1c(O)[nH]c2ccccc12,inactive
17,C(=N\N1CCN(C2c3ccccc3-c3ccccc32)CC1)/c1cccs1,inactive
18,Cc1ccc(C(=O)Oc2ccc(C(=O)COC(=O)c3cnccn3)cc2)cc1,inactive
19,O=[N+]([O-])c1ccc(CNC2CCCc3ccccc32)cc1 (stereo not given),inactive
20,COc1cc(C2Nc3cccc4cccc(c34)N2)cc(OC)c1O,inactive
21,CCOC(=O)CCCc1c[nH]c2ccccc12,inactive
22,COc1ccc(-n2c(C)cc(C(=O)Cn3nc(C(=O)O)c4ccccc4c3=O)c2C)cc1,inactive
